Bioassay records: PubChem BioAssay, National Center for Advancing Translational Sciences (NCATS)
A selection: hits, their analogues and other compounds. The true share with any hit is near 4.6%.
D1 PAM: enhances dopamine response at the human D1 receptor | HEK293 TREx D1 cells, calcium flux, dopamine EC20 potentiation | 0.036% of 360,000 active | potentiation, % at 10 µM; in the data active = potentiation above about 30%; also: 0% is about no effect
D1 agonist: activates the human D1 dopamine receptor | activation, % at 2 µM | 1% of 360,000 active | AID 504660 | HEK293 T-REx D1 cells, calcium flux, agonist mode; also: 0% is about no effect
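Agonism was scored from calcium flux recorded over 180 s (1 read/s) after pintool compound addition, following a 10-cycle baseline. Cells were inducible force-coupled HEK293 TREx D1, plated overnight at 30 C and loaded with no-wash calcium dye.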
D1 antag: blocks dopamine activation of the human D1 receptor | 3.2% of 360,000 active | HEK293 TREx D1 cells, calcium flux, dopamine EC80; stronger effect = lower value | P21728 | activity change, negative = inhibition, % at 10 µM | AID 504652; in the data active = activity change below about -30%; also: % is scaled to controls: 0 for no effect and ±100 for the full control effect
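After overnight tetracycline induction at 30 C, force-coupled D1 HEK293 cells took up a no-wash calcium dye at room temperature. Compounds were added and monitored 180 s, and the response to EC80 dopamine was then recorded.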
TRHR PAM: TRH receptor (human) allosteric enhancement | AID 493056 | enhancement, % at 2 µM | TRHR cells, fluo-8 calcium fluorescence, EC20 TRH enhancement | 0.66% of 360,000 active; in the data active = enhancement above about 30%; also: 0% is about no effect
Target sequence (P34981 whole entry, looked up): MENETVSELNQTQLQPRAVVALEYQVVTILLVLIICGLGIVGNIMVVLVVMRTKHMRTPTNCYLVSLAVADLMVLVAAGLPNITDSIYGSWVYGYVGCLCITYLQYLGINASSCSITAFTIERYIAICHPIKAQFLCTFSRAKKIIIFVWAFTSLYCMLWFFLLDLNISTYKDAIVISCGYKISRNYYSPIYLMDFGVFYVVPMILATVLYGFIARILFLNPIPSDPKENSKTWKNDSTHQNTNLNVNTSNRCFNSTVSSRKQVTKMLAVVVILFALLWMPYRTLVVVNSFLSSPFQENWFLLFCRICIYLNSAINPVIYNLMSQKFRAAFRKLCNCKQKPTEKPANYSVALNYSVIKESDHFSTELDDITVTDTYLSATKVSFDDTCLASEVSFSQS
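Enhancer read-out: after compound pinning and an initial kinetic agonist-mode read, an EC20 of TRH (10 nM final) was injected and fluo-8 calcium signal (Ex 480/Em 530) followed at 1 s/cycle for 100 cycles in TRHR-expressing cells.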
TRHR agonist: TRH receptor (human) agonism; TRHR cells, calcium flux fluo-8, FDSS agonist mode; AID 493084; P34981; activation, % at 2 µM; 0.18% of 360,000 active; also: 0% is about no effect
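Read-out: compound-evoked intracellular calcium rise in TRHR cells, fluo-8 dye, kinetic FDSS fluorescence at 1 s/cycle following a 10-cycle baseline. Cells cultured overnight before dye loading (30 min–1.5 h, RT).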
* = called active by the depositor. Rule as the data show it, unless noted: active = activation above about 30%; inactive = the rest.

SMILES | D1 PAM | D1 agonist | D1 antag | TRHR PAM | TRHR agonist
CNC(=S)SCCOc1ccc(C)cc1 | -7.0 | 2.2 | -91.4* | 2.2 | 0.3
CC(C)C(=O)NC(=S)Nc1ccc(S(=O)(=O)Nc2nccs2)cc1 | -3.9 | 3.2 | -17.6 | -1.3 | 0.0
O=C(COC(=O)CCCOc1ccc(Cl)cc1Cl)NCc1ccccc1 | -4.0 | 6.9 | -36.9* | 28.1 | -1.2
COC(=O)c1ccccc1NC(=O)c1ccc2nc(CCc3ccccc3)oc2c1 | -4.2 | 14.4 | -0.2 | 11.3 | -1.2
C=C(C)CSc1nnc2n(N)c(=O)c3ccccc3n12 | 14.6 | 0.8 | -19.5 | -2.7 | -0.4
O=C(Nc1c[nH]c(=O)[nH]c1=O)c1ccccc1Cl | -1.7 | 1.2 | 3.5 | 30.4* | 0.2
CCCCCCc1cc2cc(-c3cn4c(n3)sc3cc(OC)ccc34)c(=O)oc2cc1O | -0.7 | 4.8 | 8.3 | 2.7 | 2.2
COc1ccc(NC(=O)c2sc3nc(C)c(C(=O)Nc4ccc(C)cc4C)c(-c4ccc(Cl)cc4)c3c2N)cc1 | 0.2 | -0.2 | -3.1 | 0.4 | 0.3
CCC(=O)NC(=S)Nc1ccc(NC(=O)c2cccc([N+](=O)[O-])c2C)cc1 | -9.8 | 6.3 | -39.8* | 7.9 | 0.3
COc1cccc(NC(=O)Nc2ccc3nc(N4CCN(C)CC4)cc(C)c3c2)c1 | -5.0 | 1.6 | -10.6 | -2.7 | -0.2
O=C(CCC(=O)N1CCOc2ccc(Cl)cc21)NCCCN1CCC(Cc2ccccc2)CC1 | -19.1 | 12.6 | -41.1* | 8.0 | 1.0
O=c1c(Oc2ccccc2Br)c(C(F)(F)F)oc2c(CN3CCCC3)c(O)ccc12 | 7.8 | -0.2 | 15.3 | 32.4* | 0.9
CCOC(=O)c1c(NC(=O)CN2CCN(C(=O)c3ccco3)CC2)sc(C)c1C | -5.3 | 125.7* | -31.7* | -1.5 | -0.2
Cc1c(Cl)cccc1-n1ncc(C(=O)NC2CCCC2)c1C1CCN(C(=O)OC(C)(C)C)CC1 | 3.0 | 0.0 | -80.0* | -7.2 | -0.2
O=c1c2c([nH]n1-c1ccccc1)CCCC2 | 3.9 | 0.9 | -1.0 | 4.0 | -0.1
CC(=O)c1ccc(OC(=O)c2ccc(Br)o2)cc1 | -4.0 | 59.5* | -16.3 | 0.3 | -2.0
CCOC(=O)C(C)Sc1nnc(-c2c[nH]c3ccccc23)n1C (stereo unspecified) | -4.0 | 2.3 | -12.8 | -4.0 | 0.1
COc1cccc(NC(=O)c2ccccc2-c2nc(-c3ccc(Cl)cc3)no2)c1 | 2.9 | 7.4 | -33.3* | -0.9 | -0.9
COc1ccccc1NC(=O)CSc1ncn[nH]1 | 2.4 | 6.4 | 4.0 | 8.7 | -0.5
Cc1ccc(C(C)C)c(OCC(O)CN2CCN(c3ccccc3F)CC2)c1 (stereo unspecified) | -1.4 | 4.5 | -34.0* | 11.4 | 0.8
Cn1cc(/C=C(\C#N)C(=O)Nc2ccccc2O)c2ccccc21 | -2.8 | 10.3 | -10.5 | 8.0 | 6.0
Cc1ccc2oc3c(c(=O)c2c1)C(c1cccc(O)c1)N(Cc1ccccc1Cl)C3=O (stereo unspecified) | 0.6 | 0.6 | -54.8* | 10.7 | -0.4
COc1cc(/C=C2\SC(=S)N(NS(=O)(=O)c3ccc(C)cc3)C2=O)cc(OC)c1OC | 0.5 | -1.7 | 1.9 | -2.5 | -0.1
Cc1c(C)n(CCc2ccccc2)c2ncnc(NCCCO)c12 | -7.2 | -1.0 | -32.1* | 5.5 | -0.8
Cn1c(C(=O)NCc2cccc(F)c2)cc2cc(S(=O)(=O)N3CCCCC3)ccc21 | -1.1 | 3.7 | -53.7* | 0.7 | 0.6
SMILES | D1 PAM | D1 agonist | D1 antag | TRHR PAM | TRHR agonist
Cc1cccc(C(=O)OCC(=O)NC(=O)Cc2ccccc2)c1O | -6.7 | 9.3 | -10.9 | 9.0 | 2.8
COc1ccc(C(=O)NC(C(=O)NCC2CCCO2)C(C)C)cc1 (stereo unspecified) | 1.4 | 1.9 | 22.7 | -2.6 | 0.1
C=CCc1ccc(OCC(O)CN2CCN(c3ccccc3)CC2)c(OC)c1 (stereo unspecified) | -11.3 | 13.8 | -30.9* | -0.2 | -0.4
CCCN(CCC)CC(O)Cn1cc(/C=C/C(=O)c2ccc(Br)cc2)c2ccccc21 (stereo unspecified) | -2.6 | 33.4* | -13.4 | 0.6 | 4.6
Cc1ccc(C2NC(=O)c3ccccc3O2)cc1 (stereo unspecified) | -2.1 | 2.8 | -15.4 | -7.4 | 0.4
CCc1sc(C(=O)NCCCn2ccnc2)cc1Br | -10.8 | 1.9 | 6.3 | 30.7* | -1.6
COc1ccc(OCc2cc(C(=O)NC(C)c3csc(C)n3)no2)c(Cl)c1 (stereo unspecified) | -6.8 | 10.9 | 1.2 | -2.1 | -1.1
COc1cccc(-c2nc(SCC(=O)NCC3CCCO3)c(-c3ccc(C)cc3)[nH]2)c1 (stereo unspecified) | -1.0 | -1.3 | 11.6 | 0.5 | 2.0
Cc1cccc(C(=O)NC(=S)NNC(=O)COc2c(C)cccc2C)c1 | -3.5 | 137.0* | -25.3 | 7.9 | 8.4
c1ccc(-n2c3ccccc3c3ccccc32)cc1 | 7.0 | 13.0 | 8.2 | 2.5 | -0.5
CNc1ccc2c3c(cccc13)C(=O)N(C)C2=O | -17.5 | 337.8* | -38.1* | 46.9* | 261.7*
CC(C)CCNC(=S)Nc1ccc(Br)cc1 | -12.8 | 13.2 | -33.2* | -2.1 | 0.8
CCCn1c(C)cc(C(=O)CSc2nc3nc(C)cc(C)n3n2)c1C | -5.5 | 2.4 | -49.4* | 4.5 | 0.4
COc1ccc(-c2nc3ccccc3s2)cc1NC(=O)c1ccccc1OC | -3.5 | 3.3 | -5.2 | 34.2* | -0.8
CCn1ncc([N+](=O)[O-])c1C(=O)Nc1c(C)nn(Cc2ccc(F)cc2)c1C | -3.1 | 2.1 | -40.1* | -3.6 | -1.2
COc1ccc2c(c1)c1c(c(=O)n(Cc3ccccc3)c(=O)n1CC(=O)Nc1ccc(C)cc1C)n2C | -1.4 | -1.0 | -65.3* | 3.0 | -0.5
CC1CCN(C(=O)CSc2nnc(CNC(=O)c3ccc(S(=O)(=O)N(C)C)cc3)o2)CC1 | -5.9 | 0.0 | -45.3* | 1.8 | -0.2
Cc1cccc(C)c1OCC(=O)Nc1c(C)nn(C)c1C | -2.2 | 1.6 | 0.2 | -7.8 | 1.1
CC(C)CCNC(=O)CCCn1c(=O)c2cccn2c2ccccc21 | -4.2 | 7.4 | -37.4* | 11.6 | -0.5
CCOC(=O)c1ccc(NC(=O)CN(C)S(=O)(=O)c2ccc(OC)cc2)cc1 | -0.3 | 1.8 | -15.7 | 2.3 | -0.7
Cc1nn(C)c(C)c1NC(=O)COc1ccc(Cl)cc1 | 1.1 | 14.3 | -33.5* | 2.4 | -0.1
COc1cc(OC)c2c(C)cc(=O)oc2c1C(CCN1CCOCC1)c1ccc2c(c1)OCO2 (stereo unspecified) | -8.8 | 10.9 | -67.6* | -0.6 | 0.0
COc1ccc(CC(=O)N(C)CC(=O)Nc2ccccc2SC)cc1 | -7.0 | -0.6 | 6.1 | -2.2 | -0.4
